D3 antag: antagonists of human D3 dopamine receptor. D3R cells, DiscoveRx beta-arrestin luminescence, antagonist mode; stronger effect = lower value. max response, negative = inhibition, %. hit rate 2.5% among 360,000; in the data active means max response below about -50%; inconclusive means no clear call, values can overlap the other calls; further: on the % scale 0 is the no-effect control and ±100 the full control effect
Target sequence (P35462 whole entry, looked up): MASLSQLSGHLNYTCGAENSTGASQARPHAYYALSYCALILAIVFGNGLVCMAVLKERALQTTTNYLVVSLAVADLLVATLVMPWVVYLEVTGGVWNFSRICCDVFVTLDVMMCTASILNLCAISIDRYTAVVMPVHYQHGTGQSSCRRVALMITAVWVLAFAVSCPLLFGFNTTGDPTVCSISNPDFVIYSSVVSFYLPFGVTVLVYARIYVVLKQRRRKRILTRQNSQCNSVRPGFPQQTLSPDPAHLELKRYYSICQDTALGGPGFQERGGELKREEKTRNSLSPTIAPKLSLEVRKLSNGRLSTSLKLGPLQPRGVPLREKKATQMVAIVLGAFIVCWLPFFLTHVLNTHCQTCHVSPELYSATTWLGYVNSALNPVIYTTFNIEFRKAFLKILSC
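Cells expressing the human receptor were seeded at 1500 cells/well, incubated overnight at 37 degrees C in 5% CO2, then exposed to library compounds with dopamine controls for 90 minutes at 37 degrees C before luminescent detection.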
KB-V1 MDR tox: kills drug-selected multidrug resistant KB-V1 cells; KB-V1 MDR cells viability, CellTiter-Glo, 72 h; Potency, µM (top dose mostly 46.1 µM), hits mostly cytotoxic; hit rate 3.4% among 400,000; further: potency means the concentration at half of the fitted maximal effect; on the % scale 0 is the no-effect control and ±100 the full control effect; nearly all actives have a fitted effect of over 60% in size
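Compound-treated KB-V1 multidrug-resistant cells, 72 h, 37 degrees C; viability by CellTiter-Glo. Fitted qHTS curves give the values.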
KB-3-1 cytotox: KB-3-1 parental cell cytotoxicity; hit rate 1.4% among 400,000; Potency, µM (top dose mostly 46.1 µM), most hits filed as cytotoxic; KB-3-1 viability, CellTiter-Glo ATP luminescence, 72 h; further: potency means the concentration at half of the fitted maximal effect; on the % scale 0 is the no-effect control and ±100 the full control effect; nearly all actives have a fitted effect of over 60% in size
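Cells are dispensed, compounds pinned in, plates held at 37 °C for 72 h, then CellTiter-Glo is added and luminescence read after 10 minutes. Cell line: parental KB-3-1 in phenol-red-free DMEM, 10% FBS.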
SW480 rereplic: induces DNA re-replication in SW480 colon adenocarcinoma cells. Potency, µM (doses to about 46.1 µM), without a hit: at the highest dose re-replication activation, hits mostly activators. hit rate 1.8% among 340,000. SW480 DNA re-replication, Hoechst DNA content imaging, 48 h. AID 624297; further: potency means the concentration at half of the fitted maximal effect; % of control where 0% means no effect; nearly all actives have a fitted effect of over 55% in size
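Readout is total intensity of Hoechst-stained nuclei, excited at 405 nm and collected at 500-530 nm. Compound treatment lasted 48 hr at 37 C in 5% CO2 before staining.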
MCF10A rerep: inducers of DNA re-replication in MCF 10A breast cells; MCF 10A DNA re-replication, Hoechst nuclear intensity, 48 h; Potency, µM (series often up to 46.1 µM), for the others: at the top dose activity, positive = re-replication, actives largely listed as activators; hit rate 2.9% among 350,000; further: potency means the concentration at half of the fitted maximal effect; % of control where 0% means no effect; nearly all actives have a fitted effect of over 50% in size
DRD3 agonist: D3 dopamine receptor (human) agonism; P35462; D3R DiscoveRx beta-arrestin cells, luminescence, 90 min; max activation, %; hit rate 0.58% among 410,000; in the data active means max activation above about 30%; further: 0% is about no effect
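Agonist mode: compounds and dopamine controls were applied to plated cells for 90 min at 37 degrees C after an overnight attachment at 1500 cells/well. Luminescent read-out followed 30 - 60 minutes at room temperature with DiscoveRx detection reagent.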
An asterisk follows results filed as active; i = inactive; u = inconclusive; x = no result shown; [ ] = remark or other dose. Only some compounds are listed: those with a hit (about 8.9% of all), similar ones and a draw of the others. Unless noted, the call rests on the fitted dose curve; in most records, active means well fitted curve in the direction sought with a large enough effect; inconclusive means small, poorly fitted or top-dose-only effect, or another doubt; inactive means no such curve, though single readings can be large; an effect the other way counts as inactive or inconclusive.

SMILES | D3 antag | KB-V1 MDR tox | KB-3-1 cytotox | SW480 rereplic | MCF10A rerep | DRD3 agonist
COc1ccc(NC(=O)Nc2cnccn2)c(OC)c1 | 12 | 5.8µM* | 5.2µM* | -6% | -17% | 4
COCCn1c(C)cc(C(=O)COC(=O)c2ccc(Cl)c(S(N)(=O)=O)c2)c1C | -2 | 23µM* | i | -6% | 4% | -4
COc1ccc(N2CCN(CC(O)COc3cc(C)cc(C)c3)CC2)cc1 (stereo not drawn) | 1 | i | i | -2% | 2% | -10
Cc1cccc(CC(=O)N2CC(=O)Nc3ccc(Br)cc3C2c2ccc(F)cc2)c1 (stereo not drawn) | x | i | i | x | x | 9
COc1ccc2cc3cc(C(=O)Nc4cc(C)c(Cl)cc4OC)oc3nc2c1 | x | u | i | x | x | -4
N#CCSc1ncnc2ccccc12 | -55* | i | i | u | u | -3
Cc1nn2c(=O)cc(COC(=O)c3cccc(NC(=O)COc4ccccc4C)c3)nc2s1 | x | x | x | x | x | 21
CC1=NN(c2ccccc2)C(=O)C1N=Nc1ccccc1 (stereo not drawn) | 5 | u | i | -49% | 8% | 1
CC1=C(C(=O)Nc2ccc(C)cn2)C(c2cnn(C)c2)C2=C(CCCC2=O)N1 (stereo not drawn) | -20 | u | i | 0.52µM* | 0% | -16
CC(C)C[C@@H](CN)NC(=O)c1nc[nH]c1C(=O)N[C@@H](C)C(=O)CNC[C@H](CC(C)C)NC(=O)c1nc[nH]c1C(=O)N[C@@H](Cc1ccccc1)C(=O)O | 5 | i | i | -9% | -1% | -2
COc1ccc(/C=C/C(=O)c2nc3ccccc3n2CC(=O)c2ccc(OC)cc2)cc1 | -8 | 23µM* | i | 16% | 2% | -3
CCOC(=O)c1c(NC(=S)N2CCCCC2)sc2c1CCN(C(=O)OCC)C2 | 10 | i | i | -44% | 21µM* | 6
CSc1ncc(Cl)c(C(=O)N(Cc2ccc(C(C)C)cc2)C2CCS(=O)(=O)C2)n1 (stereo not drawn) | x | i | i | x | x | 1
COc1ccc(-c2cc(C(=O)NCc3ccco3)c3ccccc3n2)cc1OC | 17 | u | u | 1% | u | 10
CCN1CCN(S(=O)(=O)c2ccc(Cl)c(C(=O)NCc3nc4ccccc4[nH]3)c2)CC1 | -4 | i | u | 10µM* | u | -1
CN(C)C(CNC(=O)CCNC(=O)c1ccc(Br)cc1)c1ccco1 (stereo not drawn) | 10 | i | i | -3% | 2% | -4
CCn1c(CN2CCCCC2)nc2cc(S(=O)(=O)N3CCCCC3)ccc21 | -81* | i | i | 14% | u | -10
CCCN1C2CCCC1CC(NC(=O)c1ccccc1)C2 (stereo not drawn) | 0 | i | i | -6% | 4% | -7
COCCCNC(=O)C[C@H]1C[C@H](C(=O)N2CCOCC2)[C@@]2(C)c3[nH]c4cc(-c5ccco5)ccc4c3CCN2C1=O | 5 | i | u | -6% | -13% | 35*
Cc1cc(N)n2ncc(-c3ccccc3)c2n1 | 58 | i | i | 1% | 18% | -5
O=C(Nc1ccc(Cl)cc1Cl)c1cc(S(=O)(=O)N2CCN(c3ccccc3F)CC2)ccc1F | x | x | x | x | x | -6
CCN(CC)C(=O)c1[nH]cnc1C(=O)Nc1ccc(Cl)cc1 | 24 | i | i | -5% | 11% | 12
COc1ccc(C(=O)c2c(-c3cccc(C)c3)oc3ccc(N4CCOCC4)cc23)cn1 | 89 | u | i | 13% | u | 36*
COc1cccc(CNc2ccc([N+](=O)[O-])cc2C)c1 | 9 | 15µM* | i | u | 1% | -7
CCOc1ccc(/C=N/NC(=O)c2ccccc2O)cc1CN1CC2CC(C1)c1cccc(=O)n1C2 (stereo not drawn) | 45 | u | i | u | -31% | 6
SMILES | D3 antag | KB-V1 MDR tox | KB-3-1 cytotox | SW480 rereplic | MCF10A rerep | DRD3 agonist
CCOc1ccc(-c2nc(CSCC(=O)N3CCN(c4cccc(C(F)(F)F)c4)CC3)c(C)o2)cc1 | x | 18µM* | u | x | x | -8
CCc1ccccc1NC(=O)CC1S/C(=N\c2nccs2)N(CC)C1=O (stereo not drawn) | -13 | 8.2µM* | i | 2% | u | -13
O=S(=O)(c1ccc(Br)cc1Cl)N1CCN(CCO)CC1 | -8 | i | i | -7% | 6% | -11
O=C(c1c(F)cccc1F)N1CCCC(c2nc(-c3ccc(F)cc3)no2)C1 (stereo not drawn) | -2 | i | i | u | u | 9
COc1cc(C2C=C(c3cccs3)Nc3ncnn32)cc(OC)c1OC (stereo not drawn) | u | 3.7µM* | 1µM* | u | u | -16
Cn1c(SCC(=O)c2ccc3c(c2)Cc2ccccc2-3)nnc1-c1cccc(N)c1 | 12 | 16µM* | i | 2% | 18% | 2
Cc1ccc(CNC(=O)c2ccc(N3CCCC3)c(NC(=O)Nc3ccc(F)c(Cl)c3)c2)cc1 | x | i | i | x | x | 7
COc1ccccc1/C=C/C(=O)Nc1ccc2c(c1)CCC2 | u | i | i | -7% | 12% | -3
Fc1cccc(F)c1/C=C/c1ccc2ccccc2n1 | -26 | u | i | x | 3% | 2
CCOC(=O)C1=C(COC(=O)CCOc2ccc(C)cc2)NC(=O)NC1C (stereo not drawn) | -14 | i | i | u | 18µM* | -3
O=C(O)COc1ccccc1C(Nc1cccnc1)c1cc(Cl)c2cccnc2c1O (stereo not drawn) | -4 | i | i | 15% | 9.2µM* | 19
CC1(C)CC(=O)C(=C2SCCCS2)C(=O)C1 | 1 | i | i | -8% | 1% | 6
COc1ccc(C[C@H]2CN3C(=NC[C@@H]3Cc3ccccc3)N2CCNC(=O)c2ccc(C)c(Br)c2)cc1 | -100* | u | u | 5% | 2% | -51
CC1CCCC(NCC(O)COC(c2ccc(F)cc2)c2ccc(F)cc2)C1C (stereo not drawn) | -9 | 18µM* | u | 0% | u | -14
COc1ccc(OC)c(NC(=O)Cc2csc(NC(=O)Nc3ccccc3OC)n2)c1 | 15 | u | i | 1% | u | 3
CCOC(=O)c1c(-c2cccs2)csc1NC(=O)C(C)(C)C | 33 | 15µM* | i | -4% | 13µM* | 18
Cc1ccc(NC(=O)CCS(=O)(=O)c2cc(Br)cc3c2N(C(=O)C2CC2)CC3)cc1 | x | i | i | x | x | -13
CC(=O)Nc1nonc1-c1nnc(SCC(=O)Nc2ccc(C)cc2)n1-c1ccccc1 | x | i | i | x | x | 8
